Most compounds without a hit are left out; they make up all but 5.6% or so of the library.
H9c2 protect – myocardial damage modulation in H9c2 cells | 360,000 compounds, 0.63% hits | protection from H2O2 cell death, % at 20 µM | H9c2 cardiomyocytes, H2O2 injury protection, ATPLite, 2 h;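 active = compounds giving at least 50% protection of heart cells from peroxide-induced death in the single-dose screen, raw or plate-pattern-corrected value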;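 also: 0% = DMSO wells with peroxide and 100% = DMSO wells without peroxide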
ALR inh – human ALR oxidase inhibition via reduced H2O2. purified ALR, DTT oxidation, H2O2 HRP-luminol luminescence. inhibition, % (test concentration not listed). 290,000 compounds, 3.8% hits;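 active = mean replicate inhibition above about 79%, with every replicate also reaching it, limit read from the data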
Target sequence (P55789 whole entry, looked up): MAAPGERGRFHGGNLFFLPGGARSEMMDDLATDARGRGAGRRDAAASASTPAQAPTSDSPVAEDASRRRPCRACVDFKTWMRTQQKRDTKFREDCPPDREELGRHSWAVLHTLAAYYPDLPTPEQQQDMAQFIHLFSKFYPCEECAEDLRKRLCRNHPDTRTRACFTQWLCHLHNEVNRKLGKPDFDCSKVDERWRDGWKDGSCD
PfM18AAP inh – PfM18AAP enzyme inhibition | AID 1822 | 290,000 compounds, 1.2% hits | inhibition, % at 7.35 µM | recombinant PfM18AAP, H-Glu-NHMec fluorogenic cleavage;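 active = inhibition above the campaign mean inhibition over all tested compounds plus 3 SD, cut at about 28% in these data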;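 also: 0% = plate median of test compound wells and 100% = 2 mM ZnCl2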
PHOSPHO1 block – PHOSPHO1 (human) inhibition; recombinant PHOSPHO1, absorbance phosphatase assay; inhibition, % at 13.3 µM; Q8TCT1; 290,000 compounds, 1.1% hits; AID 1565; in the data active = inhibition above about 60%
Target sequence (Q8TCT1 whole entry, looked up): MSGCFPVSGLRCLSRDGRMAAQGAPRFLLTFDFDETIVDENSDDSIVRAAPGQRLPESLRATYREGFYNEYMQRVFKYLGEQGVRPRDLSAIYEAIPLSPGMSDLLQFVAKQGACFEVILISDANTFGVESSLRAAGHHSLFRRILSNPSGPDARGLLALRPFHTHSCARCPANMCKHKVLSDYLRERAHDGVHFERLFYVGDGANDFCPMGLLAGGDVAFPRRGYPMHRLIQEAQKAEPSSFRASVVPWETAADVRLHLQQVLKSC
PfG6PD inh – PfG6PD (Plasmodium falciparum) enzyme inhibition; inhibition, % at 20 µM; PfGluPho enzyme, NADPH resazurin-diaphorase fluorescence; 350,000 compounds, 0.78% hits;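 active = inhibition reaching at least a set limit at 20 µM in the primary screen, cut at about 59% in these data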;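 also: 0% = DMSO wells with substrate and 100% = DMSO wells lacking glucose-6-phosphate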
* hit, by the source's call; · = no result shown.

SMILES	H9c2 protect	ALR inh	PfM18AAP inh	PHOSPHO1 block	PfG6PD inh
Oc1c(C(c2ccco2)N2CCN(C(c3ccccc3)c3ccccc3)CC2)sc2ncnn12 (stereo unspecified)	-12.6	·	20.6	88.1*	31.4
O=c1/c(=C\c2cccn2-c2ccccc2)sc2nc3ccccc3n12	4.3	·	2.3	23.4	-6.7
C/C(=N\NC(=O)c1nnn(-c2nonc2N)c1CSc1ccc(C)cc1)c1cccnc1	55.3*	·	·	·	20.2
C=CCn1c(-c2cccn(Cc3cccc(Cl)c3)c2=O)n[nH]c1=S	-5.6	3.5	0.4	97.7*	22.1
Oc1cccc(/C=N/Nc2cccc3cccnc23)c1	-22.3	·	23.5	24.0	17.1
O=C(O)Cn1cc(/C=c2/sc3nc4ccccc4n3c2=O)c2ccccc21	0.4	98.7*	10.6	-23.2	26.5
O=C(Cn1c(=S)[nH]c2ccccc21)c1ccccc1	2.2	73.7	8.4	22.1	29.4
CNC(=O)c1c(C)[nH]c(=S)c(C#N)c1-c1ccco1	-1.6	·	26.6	44.1	56.2
CCC(C)[C@H](N)c1nnc(SCC(=O)c2ccc(Cl)cc2)o1 (stereo partly specified)	-1.7	98.4*	0.6	78.7*	-14.7
Oc1ccc(/C=N/NC2=NCCCCC2)cc1	0.1	99.2*	8.4	-2.7	-5.8
C(=N\Nc1ccccn1)/c1ccc2c(c1)OCCO2	-11.9	98.4*	1.0	2.2	4.6
COCCN(CC1CCCN(C2Cc3ccccc3C2)C1)C(=O)CCC(N)=O (stereo unspecified)	1.4	·	0.6	-33.5	-4.8
C/C(=N\NC(=O)c1ccncc1)c1cccc(NC(=O)c2ccc(Cl)s2)c1	2.7	-9.1	7.2	-21.0	27.5
CN(CC(=O)NCc1cccs1)S(=O)(=O)c1cccc2cccnc12	1.1	94.0*	0.3	-0.1	1.0
Fc1ccccc1-c1n[nH]c(=S)n1C1CC1	-2.2	67.0	19.5	-13.0	·
O=C1CCC(C(=O)N2CCCC(Nc3ccc(F)cc3)C2)=NN1 (stereo unspecified)	1.5	82.2*	2.5	36.4	-12.0
CC(=O)Nc1ccc(S(=O)(=O)N(C)CC(=O)OCC(=O)N(C)c2ccccc2)cc1	8.8	-2.8	-3.7	42.6	-2.6
COc1cc(NC(=O)c2cc(S(=O)(=O)N3CCCCC3)c[nH]2)cc(OC)c1	2.8	-0.7	-2.0	35.7	2.4
CC(=O)Nc1ccc(S(=O)(=O)NC(C)c2ccncc2)cc1 (stereo unspecified)	-12.6	-4.7	·	·	7.7
COc1ccc(/C=N\NC(=O)c2ccc(=O)[nH]n2)cc1O	1.6	99.5*	15.0	-13.9	3.6
C=C[C@@H]1c2cc(C)ccc2N(S(=O)(=O)c2ccc(C)cc2)[C@H](c2ccccc2)C1(C#N)S(=O)(=O)c1ccccc1 (stereo partly specified)	-5.9	-0.5	·	·	-1.7
CCOC(=O)C1=C(CSc2nc(-c3ccncc3)ccc2C#N)OC(N)=C(C#N)C1c1cccnc1 (stereo unspecified)	10.0	17.4	26.7	61.0*	17.9
O=[N+]([O-])c1ccc(O)c(C=Nc2ccc3nc(-c4ccccc4)[nH]c3c2)c1	-2.3	-14.9	10.5	-9.7	25.2
COc1cc(C=NNC(=O)c2ccc(NS(=O)(=O)c3cccs3)cc2)cc(Br)c1O	-0.5	77.6*	·	·	-0.1
CCCCCCCSc1nnc(-c2ccccc2N)c(=O)[nH]1	-6.7	-4.6	-16.0	-14.1	2.7
SMILES	H9c2 protect	ALR inh	PfM18AAP inh	PHOSPHO1 block	PfG6PD inh
C/C(CC(=O)Nc1ccc(N(C)C)cc1)=N\NC(=O)c1ccc(Cl)cc1Cl	-1.7	61.4	5.9	3.1	-19.3
Fc1ccc(SCCc2ccncc2)cc1	-1.1	-3.0	-2.6	33.1	10.2
O=C(CC1Sc2ccccc2NC1=O)OCC(=O)N1CCc2ccccc21 (stereo unspecified)	10.5	·	5.7	62.4*	24.4
Cc1ccc(-c2nn3c(C)nnc3s2)cc1NC(=O)c1ccc(-c2cccc(Cl)c2)o1	65.1*	·	14.1	12.8	18.5
C=CCOc1ccc(C(=O)Nc2ncn[nH]2)cc1	0.4	2.9	11.6	-11.3	-6.5
O=C(C1CCCCC1)N1CCC2CC1c1cc(Cl)ccc12 (stereo unspecified)	7.4	·	·	·	-9.8
CC(Oc1ccc(Cl)cc1)C(=O)N(C)CC(=O)Nc1ccc(N2CCOCC2)cc1 (stereo unspecified)	-0.4	92.6*	1.1	27.6	23.4
N#Cc1nc(-c2ccccc2F)oc1NCCN1CCOCC1	16.4	96.0*	-5.0	-5.3	14.6
CCn1cc(CN2CCCC(C(=O)Nc3cccc(-n4cccn4)c3)C2)cn1 (stereo unspecified)	7.7	·	·	·	-1.4
COc1cc(/C=C2/C(=O)NN(c3ccc(Cl)c(Cl)c3)C2=O)cc([N+](=O)[O-])c1O	8.0	98.4*	13.8	22.2	-11.8
Cc1cc(C)c(C(O)c2ncc(-c3ccccc3F)[nH]2)c(C)c1 (stereo unspecified)	-18.4	·	·	·	·
CCOc1cc(C)ccc1OCc1nnc(SCC(=O)c2cccc([N+](=O)[O-])c2)n1CC	-6.1	0.0	6.6	87.7*	-1.8
COc1ccccc1NS(=O)(=O)c1cc(NC(=O)Cc2n[nH]c(=O)c3ccccc23)ccc1Cl	69.9*	-24.9	·	·	13.8
O=C1CC[C@@H](C(=O)N2CSC[C@@H]2C(=O)Nc2cccc(C(F)(F)F)c2)N1	5.2	·	·	·	10.1
COc1ccccc1N1CCN(Cc2cc(=O)oc3cc(C)cc(C)c23)CC1	-4.9	·	·	·	·
COc1ccc2c(c1OC)C(=O)N1c3ccccc3N=C(c3ccc([N+](=O)[O-])cc3)CC21 (stereo unspecified)	0.7	96.8*	24.1	-5.8	35.1
O=C(Nc1ccc2c(c1)OCCO2)C(c1cc2ccccc2o1)N1CCN(C/C=C/c2ccccc2)CC1 (stereo unspecified)	-2.7	·	·	·	·
COc1ccc([N+](=O)[O-])c(S(=O)(=O)c2ccccc2)n1	-19.0	97.0*	-42.5	28.8	15.8
O=c1[nH]c(N2CCN(c3ccccc3)CC2)nc2c1CCCC2	55.2*	-4.0	-1.4	-4.9	-7.0
O=C(CSc1ncccn1)Nc1ncc(C(F)(F)F)cc1Cl	3.6	-0.3	13.3	51.4	16.9
O=C(NNC(=O)c1ccc([N+](=O)[O-])cc1)c1ccc(F)cc1	-2.1	-7.1	·	·	11.8
O=C(CSc1nccc2ccccc12)N1CCN(c2ccccn2)CC1	-2.0	98.3*	1.9	0.7	5.4
CCOc1ccc(C(=O)CSCCC(=O)O)cc1	2.8	98.3*	3.2	-6.8	-4.1
CC(C)(CNC(=O)c1ccc(S(=O)(=O)Nc2cccc(C(F)(F)F)c2)cc1)N1CCOCC1	3.3	0.3	·	·	0.8
C#CCN1C(=O)S/C(=C/C=C/c2ccc(N(C)C)cc2)C1=O	-8.7	·	-5.1	-13.3	30.9
SMILES	H9c2 protect	ALR inh	PfM18AAP inh	PHOSPHO1 block	PfG6PD inh
CCN(CC)c1ccc(/C=N/N2C(C)CCCC2C)c(O)c1 (stereo unspecified)	1.3	97.7*	16.8	31.0	36.0
Cc1cc(=O)[nH]c(SCC(=O)Nc2ccc3c(c2)CCC3)c1C#N	-5.9	48.6	·	·	1.9
CCOC(=O)c1ccc(NC(=O)CSCC(=O)OCC(=O)c2ccccc2)cc1	4.0	99.5*	1.7	-11.9	-19.5
COc1ccccc1/C=C/C(=O)NCC(=O)N/N=C/c1cc(Br)ccc1OC	98.3*	-34.4	6.4	7.4	9.7
CCCCNC(=O)CC1N=C2c3ccccc3N=C(SCC(=O)Nc3ccc(OC)cc3)N2C1=O (stereo unspecified)	-0.1	96.2*	7.5	18.1	11.7
COc1cccc(N/C(SCc2cccc([N+](=O)[O-])c2)=C(/C#N)C(N)=O)c1	6.0	98.9*	10.5	-18.8	35.1
O=[N+]([O-])c1ccccc1/C=N/NC1=NCCCCC1	3.7	-3.1	-4.9	-33.1	-6.6
COc1cccc(/C=N/NC(=O)C(C)n2nc(C)c([N+](=O)[O-])c2C)c1O (stereo unspecified)	32.8	40.9	6.8	-22.0	-4.7
Cc1cc(=O)[nH]c2c(C)cc(S(=O)(=O)Nc3ccc(O)cc3)cc12	30.4	99.1*	-4.2	49.1	-5.3
